Here are results for 5 molecules from PubChem BioAssay.

The source made the active and inactive calls.

For test [1], the system named is Human papillomavirus type 1a protein E7 (residues 44-93). The experiment in a line: HPV1a E7 fragment binders on microarrays, primary screen, biochemical, small-molecule microarray, residues 44-93, 635 nm fluorescence (AID 1108).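 Further: E7 fragment applied at 1 µg/mL in TBST for 1 h at 4 C; score combines spot fluorescence with its signal to noise ratio.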 The conditions noted are these: small-molecule microarray binding, fluorescence 635 nm; higher = more signal.
Test [2] is described as follows: modulators of HCV replicon luciferase signal, primary screen, HCV replication inhibitor project, Huh7 cells, luciferase reporter (AID 1109).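 Further: huh7 hepatoma cells harbouring a luciferase neomycin HCV replicon reporter; luciferase luminescence as measure of HCV replicon replication; test concentration not given here.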 The conditions noted are these: 48 h, higher = more signal.
Test [3] addresses Left-right determination factor 2 (Homo sapiens) (UniProt O00292). Nature of the test: LEFTY2 binders on small-molecule microarrays, primary screen, biochemical, small-molecule microarray, 635 nm fluorescence scan (AID 1110). The settings on record: LEFTY2 binding, higher = more signal.
Test [4] has as its target Calmodulin-1 (Homo sapiens) (UniProt P0DP23). The experiment in a line: CALM1 binders on microarrays, EGTA buffer, profiling panel, biochemical, small-molecule microarray, Cy5-labelled CALM1 (AID 1111).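 Further: labelled calmodulin applied in Tris saline Tween buffer holding calcium plus EGTA and DTT.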 The conditions noted are these: Cy5-CALM1 binding fluorescence, higher = more signal.
The target is the same in test [5]. The experiment in a line: calcium-bound CALM1 binders on microarrays, profiling panel, artefact control for SMM control-protein annotation, biochemical, small-molecule microarray, Cy5-labelled CALM1, plus calcium (AID 1112).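 Further: score merges spot fluorescence with signal to noise from triplicate slides.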 The conditions noted are these: Cy5-CALM1 binding fluorescence, higher = more signal.
Test [6] is described as follows: small-molecule microarray binders of probe aWnt5a, primary screen, biochemical, biotinylated probe, 635/667 nm fluorescence (AID 1113).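 Further: score merges 667 nm fluorescence intensity with signal-to-noise per printed feature.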 The settings on record: higher = more signal.
Test [7] is described as follows: small-molecule microarray binders of probe aShh, primary screen, biochemical, biotinylated probe, 635/667 nm fluorescence (AID 1114).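 Further: probe is biotin-labelled aShh protein from a stem cell growth factor screen; measures binding of labelled protein to compounds printed on the slide; score merges feature fluorescence at 667 nm with signal-to-noise.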 The conditions noted are these: higher = more signal.
Test [8] in a line: small-molecule microarray binders of probe aNog, primary screen, biochemical, biotinylated probe, 635/667 nm fluorescence (AID 1115).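 Further: probe is biotinylated aNog protein used at 0.15 µg/mL for 1 h at 4 C; z-score combines 667 nm fluorescence of each spot with its signal to noise.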 The conditions noted are these: higher = more signal.
Test [9] has as its target Torsin-1A-interacting protein 1 (Homo sapiens) (UniProt Q5JTV8). Nature of the test: LAP1 binders from COS7 cell lysate, primary screen, small-molecule microarray, 635/667 nm fluorescence (AID 1116). The conditions noted are these: COS7-hLAP1 lysate binding, 635 nm fluorescence, higher = more signal.
The target in test [10] is Alpha-bungarotoxin (Bungarus multicinctus) (UniProt P60615). The experiment in a line: alpha-bungarotoxin binders on microarray, profiling panel, artefact control for SMM control protein annotation, biochemical, small-molecule microarray, Alexa647 label, 635/667 nm fluorescence (AID 1117). The conditions noted are these: alpha-BTX-A647 binding fluorescence, higher = more signal.
Sequence of Alpha-bungarotoxin (Bungarus multicinctus) (P60615 whole entry, looked up): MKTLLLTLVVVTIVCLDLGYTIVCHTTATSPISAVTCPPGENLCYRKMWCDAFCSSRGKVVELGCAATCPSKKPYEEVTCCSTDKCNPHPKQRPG

Test [11] has as its target Albumin (Bos taurus) (UniProt P02769). The experiment in a line: bovine serum albumin binders on microarray, profiling panel, artefact control for SMM control protein annotation, biochemical, small-molecule microarray, Alexa647 label, 635/667 nm fluorescence (AID 1118).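 Further: score merges 667 nm emission intensity and signal-to-noise per printed compound spot.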 The conditions noted are these: BSA-A647 binding, fluorescence 635 nm, higher = more signal.
Test [12] in a line: small-molecule microarray binders of probe aXIP, primary screen, biochemical, NeuroSMM set, 635/667 nm fluorescence (AID 1119).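 Further: probe is the protein aXip251-270 applied at 1 µg/mL to compound-printed slides; binding of probe to printed compounds measured as 667 nm fluorescence plus signal to noise.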 The settings on record: higher = more signal, called active from +8 up or from −8 down.
The nature of test [13]: small-molecule binders of probe aNOTCH3, primary screen, biochemical, small-molecule microarray, 635/667 nm fluorescence (AID 1120).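 Further: probe is a biotin-tagged antibody raised against NOTCH3 rather than NOTCH3 protein; score merges spot fluorescence near 667 nm with spot signal to noise.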 The conditions noted are these: higher = more signal.
Test [14] can be described thus: small-molecule binders of probe aNOTCH2, primary screen, biochemical, small-molecule microarray, 635/667 nm fluorescence (AID 1121).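 Further: score merges feature fluorescence read at 667 nm with its signal to noise.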 The conditions noted are these: higher = more signal.
Test [15] deals with Carbonic anhydrase 2 (Homo sapiens) (UniProt P00918). The experiment in a line: CAII small-molecule binders, profiling panel, biochemical, small-molecule microarray, Alexa647-labelled CAII (AID 1122). The conditions noted are these: CAII-A647 binding fluorescence, higher = more signal.
A short description of test [16]: COS7 lysate on small-molecule microarray, probe aHis, 635 nm (AID 1123).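 Further: z-score combines 667nm fluorescence intensity with signal-to-noise per printed compound spot.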 The settings on record: COS7 cell lysate, fluorescence, higher = more signal.
The nature of test [17]: compound binding in COS7 lysate, probe aLAP1, primary screen, cell lysate, small-molecule microarray (AID 1124).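 Further: lysate comes from COS7 cells expressing LAP1 and is applied at 0.3 µg/mL; score merges spot fluorescence near 667 nm with signal-to-noise over triplicate slides.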 The settings on record: probe aLAP1, fluorescence, higher = more signal.
The subject of test [18] is Sam68 (KHDRBS1). The experiment in a line: Sam68 small-molecule binders, primary screen, biochemical, small-molecule microarray, 635 nm fluorescence (AID 1125).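 Further: score merges 667 nm channel intensity with signal to noise over triplicate slides.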 The settings on record: small-molecule microarray binding, higher = more signal.
In test [19] the test system is Chordin-like protein 2 (CHRDL2). Nature of the test: CHRDL2 small-molecule binders, primary screen, biochemical, small-molecule microarray, 635 nm fluorescence (AID 1126).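 Further: printed compound slides probed with Chrdl2 protein at 4 µg/mL for 1 h at 4 C; score merges 667 nm emission intensity with signal to noise over three replicate slides.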 The settings on record: small-molecule microarray binding, fluorescence 635 nm; higher = more signal.
Test [20] addresses Concanavalin-A (Canavalia ensiformis) (UniProt P02866). The experiment in a line: ConA small-molecule binders, primary screen, artefact control for SMM control protein annotation, biochemical, small-molecule microarray, Alexa647 label, 635 nm (AID 1127).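 Further: z combines 667 nm emission intensity with signal-to-noise across three replicate slides.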 The conditions noted are these: ConA-A647 binding fluorescence, higher = more signal.

Sequence of Concanavalin-A (Canavalia ensiformis) (P02866 whole entry, looked up): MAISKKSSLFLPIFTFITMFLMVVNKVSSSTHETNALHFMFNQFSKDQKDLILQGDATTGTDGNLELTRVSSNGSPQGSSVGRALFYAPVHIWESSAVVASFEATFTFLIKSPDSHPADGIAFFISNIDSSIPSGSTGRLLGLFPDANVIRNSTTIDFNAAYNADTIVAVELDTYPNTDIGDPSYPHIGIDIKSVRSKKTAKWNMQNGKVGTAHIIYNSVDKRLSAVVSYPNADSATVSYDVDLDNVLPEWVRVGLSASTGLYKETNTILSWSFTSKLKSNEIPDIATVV
Sequence of Left-right determination factor 2 (Homo sapiens) (O00292 whole entry, looked up): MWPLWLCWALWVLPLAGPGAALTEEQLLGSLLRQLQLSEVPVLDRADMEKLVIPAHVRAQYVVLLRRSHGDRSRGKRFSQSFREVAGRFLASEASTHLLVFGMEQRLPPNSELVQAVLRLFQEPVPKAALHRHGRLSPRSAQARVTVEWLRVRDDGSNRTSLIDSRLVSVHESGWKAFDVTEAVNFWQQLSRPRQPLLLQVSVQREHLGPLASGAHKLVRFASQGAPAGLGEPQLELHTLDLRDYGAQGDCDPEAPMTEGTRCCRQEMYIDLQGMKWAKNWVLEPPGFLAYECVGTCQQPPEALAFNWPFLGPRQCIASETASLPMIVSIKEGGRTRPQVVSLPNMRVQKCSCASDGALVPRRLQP
Sequence of Torsin-1A-interacting protein 1 (Homo sapiens) (Q5JTV8 whole entry, looked up): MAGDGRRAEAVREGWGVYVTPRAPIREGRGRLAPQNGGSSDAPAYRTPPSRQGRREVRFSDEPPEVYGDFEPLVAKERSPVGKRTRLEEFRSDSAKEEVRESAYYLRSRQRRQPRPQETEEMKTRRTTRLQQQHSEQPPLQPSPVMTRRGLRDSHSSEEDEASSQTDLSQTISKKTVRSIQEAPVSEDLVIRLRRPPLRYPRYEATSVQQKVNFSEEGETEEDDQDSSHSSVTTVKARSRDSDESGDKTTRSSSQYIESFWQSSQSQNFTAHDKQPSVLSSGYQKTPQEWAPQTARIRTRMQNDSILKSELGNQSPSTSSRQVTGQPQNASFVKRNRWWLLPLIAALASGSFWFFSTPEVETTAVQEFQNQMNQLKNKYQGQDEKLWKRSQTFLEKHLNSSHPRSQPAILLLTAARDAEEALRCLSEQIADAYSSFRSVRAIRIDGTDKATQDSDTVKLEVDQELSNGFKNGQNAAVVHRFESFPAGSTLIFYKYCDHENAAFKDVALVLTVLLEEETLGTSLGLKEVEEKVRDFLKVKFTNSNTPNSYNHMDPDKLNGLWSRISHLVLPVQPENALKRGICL
Sequence of Albumin (Bos taurus) (P02769 whole entry, looked up): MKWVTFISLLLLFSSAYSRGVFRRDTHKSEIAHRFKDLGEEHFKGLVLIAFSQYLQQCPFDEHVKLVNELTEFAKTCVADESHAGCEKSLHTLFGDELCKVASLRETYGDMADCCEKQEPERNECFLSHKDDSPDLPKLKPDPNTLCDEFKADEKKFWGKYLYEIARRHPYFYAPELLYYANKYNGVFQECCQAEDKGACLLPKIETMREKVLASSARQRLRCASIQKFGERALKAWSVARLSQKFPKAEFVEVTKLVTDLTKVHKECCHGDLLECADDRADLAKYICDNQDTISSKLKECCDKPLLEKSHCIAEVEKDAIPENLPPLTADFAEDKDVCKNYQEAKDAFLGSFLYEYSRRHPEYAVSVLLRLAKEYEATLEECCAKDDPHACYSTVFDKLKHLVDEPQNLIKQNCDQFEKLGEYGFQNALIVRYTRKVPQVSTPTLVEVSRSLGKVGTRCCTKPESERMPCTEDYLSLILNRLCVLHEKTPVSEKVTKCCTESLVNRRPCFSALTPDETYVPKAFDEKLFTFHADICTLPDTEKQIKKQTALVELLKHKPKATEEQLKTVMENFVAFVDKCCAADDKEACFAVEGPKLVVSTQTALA

Turning to `COc1cc(NN2C(C(O)c3ccc(I)cc3)C=CC3C(=O)N(C)C(=O)C32)cc(OC)c1OC` (stereo not given), the composite z-score in test [1] was 0.539; in [3], -0.379; in test [4] it was 0.143; in test [5], 0.476; in test [6], 0.0077; in test [7], 0.289. The composite z-score is -0.0247 in [8]; 0.917 in test [9]; -0.161 in test [10]; -0.166 in test [11]; 0.163 in test [13]; 0.0586 in test [14]. Besides, the composite z-score in [15] was 0.783; in [16], 1.63; in test [17], 0.189; in [18] it was 0.144; in [19], -0.946; in test [20] it was 0.0133. Besides, the z-score in test [2] is -1.32. Further, in test [12], the composite Z-score was 0.466 (inactive).
For `O=C(O)[C@@]1(Cc2ccccc2)COC(c2ccc(OCCCO)cc2)=N1`, the composite z-score in test [1] is 0.0262; in test [3], -0.714; in [4] it was -0.106; in test [5], 0.0951; in [6], -0.217; in test [7], 0.214. The composite z-score is 0.0254 in test [8]; 0.28 in test [9]; -0.47 in test [10]; -0.584 in [11]; -0.197 in test [13]; -0.135 in [14]. Also, the composite z-score was 0.844 in test [15]; 0.502 in [16]; -0.131 in test [17]; -0.21 in test [18]; -0.675 in [19]; -0.115 in test [20]. This molecule showed a z-score in test [2] of 0.923. The composite Z-score in [12] was 0.133 (inactive).
Turning to `COCCCNC(=O)[C@@H]1c2ccccc2C(=O)N(c2ccc(C)cn2)[C@H]1c1ccc(CO)cc1`, the composite z-score is -0.745 in test [1]; -1.83 in [3]; -0.878 in test [4]; -0.827 in [5]; -0.363 in [6]; -0.19 in [7]. In addition, the composite z-score in test [8] is -0.244; in test [9], -2.83; in [10], -0.958; in test [11] it was -0.767; in test [13] it was -0.644; in test [14], -0.18. Moreover, the composite z-score is 0.0072 in test [15]; -0.908 in test [16]; -0.721 in test [17]; -1.42 in test [18]; -2.03 in test [19]; -0.482 in test [20]. In [2], this molecule registered a z-score of 0.176. Moreover, in [12], the composite Z-score is 0.567 (inactive).
Consider `O=C1O[C@H](c2ccccc2)[C@H](c2ccccc2)N2[C@H]1[C@@H](C(=O)N1CCN(c3ncccn3)CC1)[C@]1(C(=O)Nc3ccc(C#CCCO)cc31)[C@H]2c1ccccc1OCCO`, for which the composite z-score was 1.02 in test [1]; 0.708 in test [3]; 1.46 in test [4]; 0.12 in [5]; -0.091 in test [6]; 0.126 in [7]. For the same molecule, the composite z-score is 0.576 in [8]; 0.453 in test [9]; 1.77 in [10]; 0.759 in test [11]; -0.0918 in [13]; -0.0533 in test [14]. Also, the composite z-score stood at 0.556 in test [15]; 2.03 in test [16]; 1.38 in test [17]; 1.3 in [18]; 0.231 in [19]; 1.11 in test [20]. Moreover, the z-score in test [2] was -1.49. The composite Z-score in test [12] is -0.215 (inactive).
Turning to `COCCOC(=O)N1C(=O)[C@@]2(c3cc(C#Cc4ccc(OC)cc4)ccc31)[C@H](C(N)=O)[C@H]1C(=O)O[C@H](c3ccccc3)[C@H](c3ccccc3)N1[C@@H]2c1ccc(OCCO)cc1`, the composite z-score in [1] was 1.42; in [3], 0.746; in [4] it was 0.894; in test [5], -0.454; in test [6], -0.0512; in [7], -0.12. Also, the composite z-score was 0.492 in test [8]; 1.09 in test [9]; 1.5 in test [10]; -0.884 in [11]; 0.43 in test [13]; -0.0984 in test [14]. Also, the composite z-score came to 0.332 in [15]; 1.79 in test [16]; 0.52 in [17]; 1.3 in [18]; 0.714 in [19]; 0.921 in [20]. This molecule showed a z-score in test [2] of -2.25. Also, in test [12], the composite Z-score was 0.393 (inactive).
